The structures appear in SMILES notation. Values joined by “and” are separate entries in the source; they are usually repeats but may differ in a detail not shown here. Identical values can stand only once. Records with an inconclusive call do not appear. A number with no mark means an inactive call. Calls follow the shape of the dose curve; as a rule, active = well fitted inhibition curve with a large enough effect in the signal ratio, with a control signal flat (not every such curve was filed as active); inconclusive = small, poorly fitted or top-dose-only effect, or effect the other way, or a change in a side signal; inactive = no such curve, though single readings can be large or run the other way; the % refers to the signal ratio.

We go through 40 molecules from PubChem BioAssay (NCATS).
% is scaled to controls: 0 for no effect and ±100 for the full control effect.

Retinoic acid receptor RXR-alpha (Homo sapiens), sequence (P19793 whole entry, looked up): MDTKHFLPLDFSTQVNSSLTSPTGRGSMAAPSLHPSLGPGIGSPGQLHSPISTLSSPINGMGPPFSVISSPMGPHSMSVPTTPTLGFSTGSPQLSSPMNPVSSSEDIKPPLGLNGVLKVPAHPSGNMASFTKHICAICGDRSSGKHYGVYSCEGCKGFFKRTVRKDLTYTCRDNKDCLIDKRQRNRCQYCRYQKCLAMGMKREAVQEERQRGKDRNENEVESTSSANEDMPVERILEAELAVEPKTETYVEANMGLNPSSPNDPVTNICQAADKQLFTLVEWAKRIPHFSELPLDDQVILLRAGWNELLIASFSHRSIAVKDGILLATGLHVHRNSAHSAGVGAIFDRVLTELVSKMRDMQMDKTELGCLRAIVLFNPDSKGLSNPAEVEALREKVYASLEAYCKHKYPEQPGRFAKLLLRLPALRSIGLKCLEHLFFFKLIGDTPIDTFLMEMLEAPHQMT

This test has as its target Retinoic acid receptor RXR-alpha (Homo sapiens) (UniProt P19793). The test can be described thus: qHTS assay for small molecule antagonists of retinoid X receptor alpha signaling (AID 588546). The following applies: HEK293T RXRa-UAS-bla, beta-lactamase ratio, antagonist mode. The source says: NIH Chemical Genomics Center [NCGC] U.S. Environmental Protection Agency [EPA] National Institutes of Environmental Health Sciences [NIEHS] National Toxicology Program [NTP] NCGC Assay Overview The Retinoid X receptor (RXR), a nuclear hormone receptor is expressed in liver, spleen, placenta, epidermis, central nervous system. These receptors are able to form homo and heterodimers with other nuclear receptors and due to this heterodimerizing ability, RXR functions as master regulators producing diverse physiological effects. Three subtypes of RXR exist; alpha, beta and gamma. Retinoid X receptor alpha (RXR-alpha) has potential roles in metabolic signaling pathways, skin alopecia, dermal cysts, cardiac development, insulin sensitization etc. Therefore screening environmental chemicals on RXR-alpha signaling can be used for the studies focused on such therapeutic applications.
NCGC Assay Protocol Summary Using a beta-lactamase reporter-gene under control of Retinoid X receptor--alpha (RXR-alpha) response element, a cell-based assay [GeneBLAzer (RXR-alpha -UAS-bla assay developed by Invitrogen] was used to measure RXR-alpha ligands signaling. GeneBLAzer RXR-alpha -UAS-bla HEK293T cells were used with assay medium containing 2% charcoal-stripped FBS. The assay was performed in clear bottom black Greiner 1536-well plates. Library compounds were measured for their ability to inhibit the reporter gene activity. Compounds were screened in a titration series in 1536-well format. The fluorescence intensity (405 nm excitation, 460/530 nm emission) was measured using an EnVision plate reader. Data was normalized relative to 9-cis-retinoic acid control (500 nM, 100%), and DMSO only wells (basal, 0%). Concentration-response titration points for each compound were fitted to the Hill equation yielding concentrations of half-maximal inhibition (IC50) and maximal response (efficacy) values. qHTS protocol for RXR-alpha beta-lactamase assay in antagonist mode [Step] [Parameter] [Value] [Description] 1. Reagent; 5 uL; 2500 cells/well 2. Incubation; 37 C for 4 hrs 3. Compounds; 23 nL; 0.59 nM to 92 uM 4. Controls (DMSO); 23 nL 5. Agonist (Stimulator); 1uL; 9-cis-retinoic acid at 500 nM and 100 nM final concentrations 6. Incubation; 37 C for 18 hrs 7. Detection reagent; 1 uL of CCF4-dye 8. Incubation; RT for 2 hrs 9. Detection; Fluorescence; Envision plate reader
On the technique in general: In qHTS, concentration-response curves come from the screen itself.
Consider `Cn1c(=O)[nH]c(=O)n(C2CCC(O)CC2)c1=O` (stereo not given), for which the max response is -0.444%.

With `CCCCC(CC)C(=O)OCCOCCOCCOC(=O)C(CC)CCCC` (stereo not given), the max response is -7.08%.

Turning to `CC(=O)OC1CCC(C(C)(C)C)CC1` (stereo not given), the max response is -6.71%.

For `CCCCC(CC)COP(=O)(O)OCC(CC)CCCC` (stereo not given), the max response is -10.6%.

For `CCCCC(CC)COC(=O)CS` (stereo not given), the max response was 2.49%.

Turning to `CSc1ccc(Cl)cc1`, the max response is -2.56%.

For the molecule `CCOC(=O)CC(O)(CC(=O)OCC)C(=O)OCC`, the max response is -3.42%.

In the case of `C/C=C/C/C=C\CCCCCCCCOC(C)=O`, the max response is -0.494%.

`C[Si]1(C)O[Si](C)(C)O[Si](C)(C)O[Si](C)(C)O1`: the max response was 6.05%.

In the case of `CCOC(=O)c1ccccc1C`, the max response is 1.73%.

With `CC(C)CC(C)(O)C#CC(C)(O)CC(C)C` (stereo not given), the max response is -21.9%.

As for `NC(=O)Cc1cccc2ccccc12`, the max response was -14.7%.

As to `CCCCCCC(C)(C)S`, the max response is 4.42%.

For the molecule `O=C(O)c1ccc(C(=O)O)c(C(=O)O)c1`, the max response is -0.212%.

In the case of `CC1(C)CC(OC(=O)CCCCCCCCC(=O)OC2CC(C)(C)NC(C)(C)C2)CC(C)(C)N1`, the max response is -19.6%.

Turning to `O=[N+]([O-])c1ccc2c(c1)Cc1ccccc1-2`, the max response was -11.9%.

As to `CCCCCCCCCC(=O)OC`, the max response was 2.82%.

With `O=c1n(CCO)c(=O)n(CCO)c(=O)n1CCO`, the max response was 2.33%.

Consider `O=C1NC(=O)C(Cc2ccc(OCCN3COc4ccccc4C3=O)cc2)S1` (stereo not given), for which the max response was -11.1%.

Take `COC(=O)c1ccccc1S(=O)(=O)NC(=O)Nc1nc(OC(F)F)cc(OC(F)F)n1`: the max response is -2.35%.

Turning to `CCCCCCCCCCCCCCCCN(C)C`, the max response was -24.8%.

`CCCC/C=C\CCCCCCCCO`: the max response is -9.15%.

With `COCCOCCOCCO`, the max response was 3.15%.

With `N[C@@H]1[C@@H](O)[C@H](O)[C@@H](CO)O[C@H]1O`, the max response is 6.05%.

`COCCOCCOCCOC`: the max response was 2.59%.

Regarding `CCCCCCCCCCCCCc1ccccc1`, the max response is -2.52%.

Consider `CCCCCC1CCC(=O)O1` (stereo not given), for which the max response was 2.03%.

As to `COC(=O)c1ccc(CNS(C)(=O)=O)cc1S(=O)(=O)NC(=O)Nc1nc(OC)cc(OC)n1`, the max response is 13.2%.

On to `CCCCCCCCCCO`, for which the max response was 6.68% and -9.14%.

Turning to `FC(F)(F)c1ccc(Cl)c(Cl)c1`, the max response is -9.01%.

As for `O=C(Cl)c1cc(Cl)cc(Cl)c1`, the max response is -11.9%.

Regarding `Cc1ccc(N)c(S(=O)(=O)O)c1`, the max response was -14.4%.

On to `CCCCCCCCC(=O)O`, for which the max response was -41.9%.

Turning to `CCCCNS(=O)(=O)c1ccccc1`, the max response was 5.33%.

Regarding `CCNc1nc(N)nc(Cl)n1`, the max response was 7.29% and -4.52%.

On to `CCCCC(CC)COC(=O)/C=C\C(=O)OCC(CC)CCCC` (stereo not given), for which the max response was 1.08%.

Regarding `CSC(=O)c1cccc2nnsc12`, the max response was 12.7%.

For the molecule `Brc1ccc(Oc2ccc(Br)cc2)cc1`, the max response is 3.5%.

For the molecule `COc1ccccc1NC(=O)CC(C)=O`, the max response is -16%.

In the case of `O=C(O)c1ccc2c(c1)C(=O)OC2=O`, the max response was -0.339%.
